Source: PubChem BioAssay (National Center for Advancing Translational Sciences (NCATS))
An excerpt weighted towards active compounds, which were near 8% of everything screened.
ELG1 repair inh: ELG1-dependent DNA repair inhibition; HEK293T ELG1-luciferase reporter, luminescence, 16 h; DNA damage induced by 5-fluorouridine; Potency, µM (top dose mostly 46.1 µM), without a hit: at the highest dose activity change, negative = inhibition, most hits filed as inhibitors; actives 2.3% (n = 330,000); AID 504467; also: potency is read from the fitted curve at half-maximal effect; nearly all actives have a fitted effect of over 55% in size
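Step one: seed 2,000 cells per well. Step two: pin-transfer compound or DMSO alongside 5-fluorouridine. Step three: incubate 16 hr, 37 °C, 5% CO2. Step four: add ONE-Glo, wait 30 min, read luminescence.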
TSHR antag: blocks TSH signaling through the human TSH receptor | actives 0.2% (n = 330,000) | AID 504810 | activity change, negative = inhibition, % at 11.5 µM | P16473 | TSHR-expressing cells, TSH-stimulated cAMP HTRF, 2 h; stronger effect = lower value;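 active = activity change below a set negative limit, meaning inhibition stronger than a set level, cut at about -70% in these data; inconclusive = activity change between two set negative limits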
Target sequence (P16473 whole entry, looked up): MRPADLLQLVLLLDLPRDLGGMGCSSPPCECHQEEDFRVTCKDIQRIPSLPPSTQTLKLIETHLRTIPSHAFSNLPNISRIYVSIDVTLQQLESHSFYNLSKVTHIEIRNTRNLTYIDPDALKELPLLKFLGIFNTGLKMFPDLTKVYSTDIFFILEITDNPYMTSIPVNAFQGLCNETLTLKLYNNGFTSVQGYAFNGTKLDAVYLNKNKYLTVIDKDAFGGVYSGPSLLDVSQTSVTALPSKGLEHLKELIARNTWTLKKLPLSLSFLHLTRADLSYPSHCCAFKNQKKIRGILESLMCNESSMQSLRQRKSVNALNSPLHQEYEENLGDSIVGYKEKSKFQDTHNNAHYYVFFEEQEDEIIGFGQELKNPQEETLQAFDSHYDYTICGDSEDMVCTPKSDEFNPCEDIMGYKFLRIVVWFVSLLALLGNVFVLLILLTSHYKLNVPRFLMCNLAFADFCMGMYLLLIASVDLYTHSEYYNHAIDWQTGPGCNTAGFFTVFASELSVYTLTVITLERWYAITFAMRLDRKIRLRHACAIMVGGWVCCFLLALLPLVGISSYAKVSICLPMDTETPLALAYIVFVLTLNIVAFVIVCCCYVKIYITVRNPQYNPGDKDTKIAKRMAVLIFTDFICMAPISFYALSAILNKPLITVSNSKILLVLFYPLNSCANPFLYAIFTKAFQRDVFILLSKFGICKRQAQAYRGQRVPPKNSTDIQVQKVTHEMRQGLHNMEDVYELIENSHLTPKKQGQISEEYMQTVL
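TSHR-expressing cells, 200/well, pre-treated with compound, then stimulated with EC80 TSH (4nM final) for 2 hours at 37 deg C. cAMP measured by competitive HTRF: anti-cAMP cryptate antibody in lysis buffer plus cAMP-d2, read after 30 minutes at room temperature.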
RORgamma inh: ROR gamma (mouse) transcription inhibition. actives 5.4% (n = 310,000). Drosophila S2 Gal4-RORgamma UAS-luciferase reporter, 20 h. Potency, µM (series often up to 53.6 µM), for inactives: top-dose activity change, negative = inhibition, usual class: inhibitors; also: potency is read from the fitted curve at half-maximal effect; nearly all actives have a fitted effect of over 60% in size
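ROR gamma transcriptional activity was tracked as Gal4-UAS luciferase output in stably transfected Drosophila Schneider cells, with compound added 1 hr before 700 uM copper sulfate induction and a 20 hr ambient-temperature incubation.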
Gal4-VP16 FLuc: inhibits Gal4-VP16 luciferase reporter, ROR gamma counter-screen. Drosophila S2 Gal4-VP16 UAS-luciferase, luminescence, 20 h. Potency, µM (doses to about 53.6 µM), inactives show top-dose activity, negative = inhibition, hits mostly inhibitors. actives 3.5% (n = 310,000). AID 2546;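 also: Gal4-VP16 expression switched on by copper sulfate through the metallothionein promoter; potency is read from the fitted curve at half-maximal effect; nearly all actives have a fitted effect of over 50% in size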
FBPA coupling cs: inhibits coupling enzyme system, counter-screen for aldolase hits; coupling enzyme system counterscreen, AmpLite Red fluorescence; AID 2472; activity change, negative = inhibition, % at 58.2 µM, hits read low; actives 0.67% (n = 290,000); in the data active = activity change below about -30%
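Counterscreen lacking aldolase: glyceraldehyde-3-phosphate coupling-enzyme reagent preincubated 10 min at RT with compound (at 57.5 uM final), then substrate/coupling system with AmpLite Red added; fluorescence read at 525/598 nm after 20 min RT.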
* = called active by the depositor; ? = inconclusive; . = no result given; [ ] = another dose, or the depositor's remark. Unless noted, calls follow the shape of the dose curve; as a rule, active = well fitted curve in the direction sought with a large enough effect; inconclusive = small, poorly fitted or top-dose-only effect, or another doubt; inactive = no such curve, though single readings can be large; an effect the other way counts as inactive or inconclusive. % is scaled to controls: 0 for no effect and ±100 for the full control effect.

SMILES | ELG1 repair inh | TSHR antag | RORgamma inh | Gal4-VP16 FLuc | FBPA coupling cs
Cc1cc(C)n2nc(SCC(=O)N/N=C/c3cccc(Br)c3)nc2n1 | . | . | ? | 10% | -32*
O=C(CC1S/C(=N/N=C/c2cccs2)NC1=O)Nc1ccc(Cl)cc1 (stereo not given) | -3% | 4 | ? | ? | 3
N#Cc1cccc2c1-c1ccccc1/C2=N/NC(N)=O | -22% | -1 | -13% | -22% | -1
CN(C)S(=O)(=O)c1cccc(-c2csc(=Nc3ccccc3)n2CCCN2CCOCC2)c1 | ? | -10 | 13% | 10% | 0
CC(C)N1CCc2c(sc(NC(=S)NC(=O)c3ccccc3)c2C#N)C1 | ? | -7 | ? | ? | -39*
Cc1ccc2oc(=O)c3cc(C(=O)N4CCN(C(=O)c5ccco5)CC4)sc3c2c1 | -5% | -3 | 24% | 7% | 1
CCS(=O)(=O)c1ncc(Cl)c(C(=O)Nc2ccc(C)cc2)n1 | ? | -39 | 5µM* | 2µM* | 0
CC(C)CC(=O)NC(=S)Nc1cccc(NC(=O)c2ccccc2)c1 | ? | 29 | ? | ? | 0
CCCCCn1c(Sc2nc3ccccc3s2)nc2c1c(=O)[nH]c(=O)n2C | 21µM* | -12 | 24% | 3% | 0
Cc1ccccc1NC(=S)c1ccc2ccccc2n1 | ? | -25 | ? | 6.3µM* | 0
COc1cc(C(=O)Nc2nc(-c3cccs3)cs2)cc(OC)c1OC | 13µM* | -40 | 7% | 5% | 6
COc1ccc(N(C)C(=O)c2cc3c(s2)-c2c(C)cccc2OC3)c(OC)c1 | 23µM* | 9 | 19% | -2% | -4
COc1ccc(C/C(C)=N/NC(=S)Nc2ccccc2)cc1 | ? | 2 | 20µM* | ? | 1
CCOC(=O)N1CCN(C2=C(NS(=O)(=O)c3ccccc3)C(=O)c3ccccc3C2=O)CC1 | -14% | 3 | -38% | -11% | .
COc1cc(NC(=S)NC(=O)CCc2ccccc2)cc(OC)c1 | ? | -7 | 0.56µM* | 7.1µM* | .
COc1cccc(C2CC(=O)Nc3cc4c(cc32)CCC4)c1 (stereo not given) | -12% | -3 | ? | 13µM* | 2
CC1=C(C(=O)NC2CCCc3c2cnn3-c2cccc(C)c2C)OCCO1 (stereo not given) | ? | -17 | ? | 11µM* | .
CCc1cc2cc(C)c(C)cc2nc1SCC(=O)NNC(=O)c1ccco1 | -7% | 6 | ? | -28% | -3
COc1ccc(Cl)cc1-c1n[nH]c(=S)n1C | -21% | 24 | ? | 2% | 0
COc1ccc(C(C)(C)C)cc1NC(=O)c1[nH]c(C)c(C(C)=O)c1C | 5.8µM* | -7 | 2% | -13% | 0
O=C(O)COc1ccc(/C=N/NC(=O)/C(=C/C=C/c2ccccc2)NC(=O)c2ccccc2)cc1 | -7% | -8 | -3% | 5% | 8
COc1ccc(N=Cc2cc(Cc3ccccc3Cl)cc([N+](=O)[O-])c2O)cc1OC | ? | -18 | 7% | -16% | 2
O=C(Nc1cccc(F)c1)N1CCCC2(CCN(C(=O)c3cc(C(F)(F)F)cc(C(F)(F)F)c3)CC2)C1 | . | . | -1% | -7% | -1
Cc1noc(C)c1S(=O)(=O)N(C)C[C@H]1Oc2ccc(NS(=O)(=O)c3ccc(F)cc3)cc2C(=O)N([C@H](C)CO)C[C@@H]1C | 5.8µM* | 0 | . | . | .
Fc1cccc2sc(Nc3nnc(-c4ccco4)o3)nc12 | ? | -5 | 0.13µM* | -8%[0.365 µM] | -12
SMILES | ELG1 repair inh | TSHR antag | RORgamma inh | Gal4-VP16 FLuc | FBPA coupling cs
CCOC(=O)C1CCN(C(=O)CC(C)S(=O)(=O)c2ccc3c(c2)NC(=O)CO3)CC1 (stereo not given) | -10% | -3 | -16% | 6% | .
CN(C(=O)c1cc2n(n1)C(C(F)(F)F)CC(c1ccco1)N2)c1ccc(OC(F)(F)F)cc1 (stereo not given) | -12% | 3 | ? | 18µM* | 0
COc1ccc2nc(NC(=O)c3sc4nc(C)cc(C)c4c3N)sc2c1 | ? | 9 | 0.04µM* | ? | 12
S=C(NCc1cccs1)Nc1cccc2ccccc12 | 2% | 10 | 3.5µM* | ? | -3
Cc1cnc(CNc2ncncc2-c2ccc3c(c2)OCO3)cn1 | . | . | -4% | -15% | -1
COc1cccc(C(C)NC(=S)NCc2ccc(Cl)cc2)c1 (stereo not given) | ? | 2 | 6.3µM* | ? | 1
c1ccc(Nc2nc(-c3ccccc3)ns2)cc1 | ? | 10 | -30% | -13% | 3
COc1ccc(Cl)cc1NC(=O)CN(C)CC(=O)Nc1cc(OC)c(OC)c(OC)c1 | 18µM* | -3 | 19% | -2% | 0
CC(=O)c1c(C)[nH]c(C(=O)CN2CCN(S(=O)(=O)c3ccccc3[N+](=O)[O-])CC2)c1C | ? | -17 | . | . | .
O=C(CCCN1C(=O)/C(=C/c2cccc(Br)c2)SC1=S)Nc1cccnc1 | 9.2µM* | -1 | 14µM* | -9% | -1
CCOC(=O)c1nn(-c2ccccc2)c(=O)cc1OCC(=O)Nc1ccccc1OCC | ? | 4 | . | . | .
CC1(C)Cc2nc3[nH]c(=S)[nH]c(=O)c3cc2CO1 | 12% | -7 | -3% | 3% | -3
CCN(CC)c1cc(C(F)(F)F)nc(-c2ccccn2)n1 | ? | -9 | 2.5µM* | 11µM* | -2
CC(C)Oc1ccc(C(=O)OCC(=O)N2CCCc3ccccc32)cc1 | -4% | -9 | . | . | .
CN(C)C(=O)c1ccc(-c2ccc3ncnc(N(C)C)c3c2)cc1 | . | . | 12% | 3% | -2
N#Cc1cc(O)c(-n2nnc3ccccc32)cc1C#N | 0% | 12 | 1% | 0% | 4
CCn1c(=O)c(C(=O)NNC(=O)c2ccccc2Cl)c(O)c2ccccc21 | 11% | 15 | 7.9µM* | ? | -2
O=Cc1cn(CCC(=O)O)nc1-c1cc2ccccc2o1 | 29% | 16 | 12% | ? | 8
Oc1cccc2ccc(/C=C/c3ccccc3Cl)nc12 | ? | -5 | 4µM* | 4.5µM* | -5
O=C1c2ccc3c4c(ccc(c24)C(=O)N1CCCCO)C(=O)N(CCCCO)C3=O | 2.1µM* | -15 | 8.9µM* | 2%[10 µM] | -40*
O=C(NC(=S)N(CCO)Cc1ccccc1)c1ccc(S(=O)(=O)N2CCCC2)cc1 | -8% | -6 | 2.2µM* | 4.5µM* | 0
